Experimental findings from PubChem BioAssay AID493232 (The Scripps Research Institute Molecular Screening Center, 2011) are described below.

SMILES strings stand for the structures. Out of some 1,800 compounds screened, about 860 (48%) were called active. So high a share suggests a set chosen from earlier hits. The list is a sample of the results. Values without a mark were called inactive. Rule as the data show it: active = inhibition above about 17%; inactive = the rest.

The test can be described thus: CHO-K1 parental line HTRF response – cell-based, counter-screen for OX1R antagonist project (AID 493232).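 Also: 0% = agonist challenge with vehicle and 100% = vehicle alone without agonist.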 The note with it: parental CHO-K1 cells, HTRF counterscreen; at 6.6 µM; active compounds read high. (Time-resolved FRET reads energy transfer from a long-lived donor to a nearby acceptor.)
As for `COc1ccc(S(=O)(=O)NC(C)c2ccccc2)cc1C(=O)N1CCCCC1` (configuration not stated), the inhibition (usually the relative decrease from the control value, in per cent) is -4.56%.
Under `COc1cccc(N=c2oc3c(C)ncc(CO)c3cc2C(N)=O)c1` stands 51.5% (active); under `Nc1ccc2nc3c(=O)[nH]c(=S)[nH]c3nc2c1`, 77% (active).
With `O=C(N/N=C/c1sc(N2CCCCC2)nc1-c1cccs1)c1cccnc1` the figure was 6.55%; with `O=C(NC(Cc1c[nH]c2ccccc12)C(=O)N/N=C/c1ccc(Br)cc1)c1cccs1` (configuration not stated), 3.77%; with `CC(=O)N/N=C/c1cc2c(cc1[N+](=O)[O-])OCO2`, 60.3% (active).
With `CCn1c(C)nc2c1C(=O)c1ccccc1C2=O` the figure was 97.1% (active).
For the compound `Cc1cccc(NC(=O)Nc2cccc(Oc3c(F)c(F)c(F)c(F)c3F)c2)c1`, the inhibition was 14.7%.
As for `N#CC(=C1SC=CS1)c1nc(-c2ccccc2)cs1`, the inhibition is 14.8%.
With `CCn1c(SCC(=O)c2ccc3ccccc3c2)nnc1-c1cccs1` the figure was 7.75%.
With `COc1cccc(/C=N/Nc2cc(C)nc(-c3ccccc3O)n2)c1O` the figure was 15.3%; with `Cc1ccccc1S(=O)(=O)N1[C@@H](c2cccc(Cl)c2)C(C(=O)O)=CC[C@H]1c1ccc(Cl)cc1`, 12.8%.
With `Cc1cccn2c(=O)c3cc(C#N)c(=NC(=O)c4cccnc4)n(CC4CCCO4)c3nc12` (configuration not stated) the figure was 46.1% (active); with `COC(=O)c1sccc1NC(=O)CSc1ccccc1NS(=O)(=O)c1cc(Cl)ccc1Cl`, 12.9%.
On to `Cc1cc(-c2ccc(C)c(S(=O)(=O)NC(C)Cc3ccco3)c2)on1` (configuration not stated), for which the inhibition was -2.9%.
As for `COC(=O)CNC(=O)c1ccc2c(c1)S(=O)(=O)c1ccccc1C2=O`, the inhibition is 70.6% (active).
As to `C/C(N)=C(/C#N)C(=O)COC(=O)c1cc(-c2ccc(C)cc2)nc2ccccc12`, the inhibition was 6.3%.
With `O=C(Oc1ccccc1C(=S)N1CCCCC1)c1cc([N+](=O)[O-])cc([N+](=O)[O-])c1` the figure was 56.2% (active); with `O=C(c1ccncc1)c1ccc([N+](=O)[O-])cc1`, 68.8% (active).
With `NS(=O)(=O)c1ccc(CCNC(=O)c2ccc([N+](=O)[O-])cc2[N+](=O)[O-])cc1` the figure was 76.4% (active); with `COc1cc(C(=S)N2CCOCC2)cc(OC)c1OC(=O)c1ccc([N+](=O)[O-])cc1[N+](=O)[O-]`, 8.29%; with `CN1CCN(/N=C/c2ccc(-c3ccc([N+](=O)[O-])cc3)o2)CC1`, 34% (active).
As to `COCCNC(=O)Nc1ccc2nc(-c3ccco3)c(-c3ccco3)nc2c1`, the inhibition was 48.3% (active).
Under `CC(=O)Nc1ccc(Nc2c([N+](=O)[O-])cc(S(C)(=O)=O)cc2[N+](=O)[O-])cc1` stands 71% (active); under `COc1cc(OC)c(NC(=O)c2ccc(Br)o2)cc1Cl`, 8.45%.
With `COc1cccc(C(=O)NC(=O)Nc2nc(C)cc(C(F)(F)F)n2)c1` the figure was 0.24%; with `O=C(Nc1nnc(-c2ccccc2)o1)c1cc(-c2cccs2)nc2ccccc12`, -1.4%.
